# Source: PubChem (several laboratories)
# An excerpt weighted towards active compounds, which were near 2% of everything screened.
# CR mimetic SO – caloric restriction mimetics inhibiting age-related superoxide in yeast; S. cerevisiae aged cells, superoxide DHE fluorescence; stronger effect = lower value; superoxide response (% of plate mean), % at 10 µM; 330,000 tested, 0.18% active;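 active = superoxide response under a set limit, about three screen SD below normal, cut at about 65% in these data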;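 also: yeast aged for seven days with compound at 30 °C before DHE staining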
# Platelet DG rel – modulates dense granule release in human platelets | human platelet-rich plasma, SFLLRN dense granule ATP release, luminescence | inhibition, %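 (compounds screened at 7.5 µM in platelet-rich plasma)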 | 300,000 tested, 0.22% active | AID 1663;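 active = mean replicate score, as percent of positive control, at or above 50; inconclusive = mean below 50 but at least one replicate at or above 50; inactive = mean and every replicate below 50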
# SKKanGAS inh – inhibitors of SKKanGAS S. pyogenes growth in kanamycin (SK-promoter or general growth effect). inhibition, % at 7.5 µM. BacTiter-Glo, 6 h. 300,000 tested, 1.3% active;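 active = mean replicate score, as percent of positive control median, at least 50; inconclusive = mean below 50 but one replicate at or above 50; inactive = mean and every replicate below 50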;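 also: strain carries kanamycin resistance gene driven by streptokinase promoter and grows in 40 µg/ml kanamycin; loss of luminescence reflects streptokinase promoter inhibition or plain growth inhibition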
# PolyA inhibitor – yeast polyadenylation inhibition; S. cerevisiae SKY197-pL101 polyadenylation reporter, beta-gal luminescence; efflux-impaired pdr1/pdr3 knockout yeast; score 100 = 6 SD above DMSO; activity score, % at 12 µM; 300,000 tested, 0.02% active; AID 1875;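 active = lowest replicate activity score at least 50, where 100 means six control SD above control mean; inconclusive = lowest score under 50 but half or more replicates reach 50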;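 also: yeast exposed to compound for 9 h at 30 °C; higher score means more reporter readthrough which indicates perturbed polyadenylation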
# Calb FLC – C. albicans growth modulation with fluconazole. C. albicans CaCi-2 (fluconazole-resistant clinical isolate) + fluconazole, Alamar Blue growth, 48 h. growth inhibition, % (no concentration beside the values). 300,000 tested, 0.57% active. AID 1979;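 active = growth inhibition above about 58% in most replicates, limit read from the data, passing the limit was not always enough; inconclusive = exactly half the replicates above a set limit; inactive = most replicates below a set limit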;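 also: all wells also contain fluconazole at 8 µg/ml as a sub-toxic cotreatment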
# Superoxide pick – yeast aging superoxide inhibition, cherry pick confirmation. 850 tested, 1% active. S. cerevisiae aging, superoxide DHE fluorescence; stronger effect = lower value. superoxide response (% of plate), % at 10 µM. shares compounds with CR mimetic SO;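 active = superoxide signal below 65% of the plate average of sample wells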;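 also: cells aged with compound for 7 days at 30 degrees C before staining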
# DHE counter – DHE fluorescence interference, counter-screen artifact. shares compounds with CR mimetic SO. S. cerevisiae BY4741, flow cytometry; stronger effect = lower value. fluorescence response, % at 10 µM. 850 tested, under 10 active. AID 435000;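 active = fluorescence response below 15%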;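 also: lower means stronger quenching of DHE signal or ROS scavenging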
# Numbers stand for hits; n = inactive; u = inconclusive; x = no result given; ! = not active in a repeat.
SMILES,CR mimetic SO,Platelet DG rel,SKKanGAS inh,PolyA inhibitor,Calb FLC,Superoxide pick,DHE counter
O=C(CCC(=O)Nc1ccc(F)cc1)N/N=C/c1cc([N+](=O)[O-])ccc1O,n,n,n,n,n,x,x
COC(=O)c1c(NC(=O)Cc2ccc(OC)c(S(=O)(=O)N3CCOCC3)c2)sc(C)c1C,n,n,n,n,n,x,x
O=C(Nc1ccc(F)cc1)C(=O)c1c(O)[nH]c2ccc([N+](=O)[O-])cc12,64,n,n,n,n,n,n
CCc1nnc(NC(=O)c2ccc(S(=O)(=O)N3CCCC(C)C3)cc2)o1 (stereo unspecified),64,n,n,n,n,n,n
COc1ccc(C(NC(=O)c2cccnc2)c2cc(Cl)c3cccnc3c2O)cc1OC (stereo unspecified),n,n,n,n,n,x,x
CC(C)(C)c1ccc(C(=O)NCCC(=O)NC2=NCCS2)cc1,n,x,x,x,x,x,x
CCc1ccc(NC(=O)CSc2ccc(-c3ccccn3)nn2)cc1,59,n,n,n,n,n,n
CCCCNC(=O)COC(=O)c1c2c(nc3ccccc13)CCC2,n,n,n,n,n,x,x
COc1ccc(C)cc1NC(=O)CSc1ccc(-c2ccccn2)nn1,n,n,n,n,x,n,n
Nn1c(SCC(=O)Nc2ccc3c(c2)OCCO3)nnc1-c1ccccn1,54,n,n,n,n,n,n
COC(=O)c1cc(C(=O)Nc2nnc(C3CC3)s2)cc([N+](=O)[O-])c1,n,n,n,n,n,x,x
CCCOC(=O)c1ccc(Oc2coc3c(CN(CC)CC)c(O)ccc3c2=O)cc1,n,n,n,n,n,x,x
COc1cccc(/C=N/n2c(C3CCCCC3)n[nH]c2=S)c1OC,n,n,n,n,n,x,x
C=C(C)CNC(=S)NNC(=O)CCn1c2cc(Cl)ccc2c2ccc(Cl)cc21,n,n,n,n,n,n,n
O=C(O)Cn1c2ccccc2c2ccccc21,n,n,n,n,n,n,n
C/C(=N\NC(=S)NCCc1ccccc1)c1ccc(O)cc1O,n,n,n,n,n,x,x
CCCCOc1ccc(-c2cc(C(=O)NNC(=S)NCC)c3ccccc3n2)cc1,62,77,63,n,n,n,n
Cc1ccc(C(=O)Nc2cccc(NC(=O)c3ccc(C)c([N+](=O)[O-])c3)n2)cc1[N+](=O)[O-],61,n,n,n,n,n,n
O=C(CSc1nnc(CNC(=O)c2ccccc2F)o1)NC1CCCCC1,n,n,n,n,n,x,x
Cc1ccc(Cl)cc1NC(=S)NCCCSC1CCCCC1,n,n,n,n,n,x,x
COc1ccc2[nH]c(C)cc(=O)c2c1,n,n,n,n,u,x,x
O=S(=O)(/N=C(/c1ccccc1)N1CCOCC1)c1ccc(F)cc1F,n,x,x,x,x,x,x
OCCOCCOCCn1c2ccccc2c2ccccc21,n,n,n,n,n,n,n
COc1cccc(Cn2nnc(C(=O)NCc3ccc4c(c3)OCO4)c2N)c1,64,n,n,n,n,n,n
CC(CC(=O)Nc1ccc(S(=O)(=O)N2CCOCC2)cc1)c1ccccc1 (stereo unspecified),n,n,n,n,n,x,x
SMILES,CR mimetic SO,Platelet DG rel,SKKanGAS inh,PolyA inhibitor,Calb FLC,Superoxide pick,DHE counter
COc1ccccc1N1CCN(C(=O)c2cccc(S(=O)(=O)N3CCCCCC3)c2)CC1,n,x,x,x,x,x,x
N#CC1(N2CCN(C(=O)c3ccccc3)CC2)CCCCC1,n,n,n,n,n,x,x
CSCCC(NC(N)=O)C(=O)Nc1ccc(F)c(Cl)c1 (stereo unspecified),n,n,n,n,n,x,x
COC(=O)c1cn(C(=O)c2cc(Br)ccc2Cl)c2ccccc12,n,n,n,n,n,x,x
c1cnc2c(c1)ccc1cccnc12,64!,n,n,n,110,n,n
NNC(=O)Cn1c2ccccc2c2ccccc21,n,n,n,n,n,n,n
CCOc1ccccc1NC(=O)COC(=O)C(CC(C)C)N1C(=O)C2CC=CCC2C1=O (stereo unspecified),65,n,n,n,n,n,n
COc1cc(Nc2ncnc(N)n2)cc(OC)c1,59,n,n,n,n,n,n
CCOc1ccc(N=Nc2c(=O)[nH]n3c(C)cc(C)nc23)cc1,52,n,n,n,n,n,n
CCCOc1ccc(NC(=O)c2c(-c3ccccc3)noc2C)cc1,n,n,n,n,n,x,x
NC(=O)CC[C@@H]1NC(=O)[C@@H]2CCCN2C(=O)c2cc([N+](=O)[O-])cc(I)c2NCCCC[C@@H](C(=O)NC(CC(=O)O)C(N)=O)NC1=O (stereo partly specified),n,n,n,n,n,x,x
CC(=O)CSc1nc2ccc(Nc3nc(N4CCOCC4)nc(N4CCOCC4)n3)cc2s1,60,n,n,n,n,n,n
O=C(Nc1ccc(Cl)cc1)[C@@H]1[C@@H]2C(=O)N(c3ccc(Cl)cc3)C(=O)[C@@H]2[C@H]2C=CC=NN21,64,n,n,n,n,n,n
COc1cccc(C(=O)Nc2ccc(-c3nc4ccccc4o3)c(O)c2)c1,n,n,n,n,n,x,x
Cc1cccc(N2CC(C(=O)Nc3nnc(SCc4ccccn4)s3)CC2=O)c1 (stereo unspecified),n,n,n,n,n,x,x
COc1ccc2oc(C(=O)OCC(=O)NCc3ccccc3OC)c(C)c2c1,n,n,n,n,n,x,x
CC(C)c1nc(N2CCN(C(=O)c3ccco3)CC2)c(C#N)c2c1COC(C)(C)C2,n,n,n,n,n,x,x
CCOC(=O)c1ccc(NC(=S)N2CCSC2c2c(F)cc(F)cc2F)cc1 (stereo unspecified),n,n,n,n,n,x,x
CC(C)(C)n1nc(-c2ccc(F)cc2)c2c(N)ncnc21,32,n,n,n,n,n,n
CC(C)c1ccc(NC(=O)Cn2c(=O)oc3ccccc32)cc1,65,n,n,n,n,n,n
CC1CCC(NC(=O)CCNC(=O)c2ccc(Br)cc2)CC1 (stereo unspecified),n,n,n,n,n,x,x
CCc1ccc(NC(=O)CSc2nnc(-c3ccccn3)n2C)cc1,65,n,n,n,n,n,n
Cc1ccccc1OCC(=O)OCn1nnc2ccccc2c1=O,65,n,n,n,n,n,n
Cc1cccc(C(=O)NCC(=O)OCc2nc(N)nc(Nc3ccccc3C)n2)c1,n,x,x,x,x,x,x
COc1ccc(-n2nc(C(=O)NCC(=O)NCc3ccco3)c3ccccc3c2=O)cc1,n,n,n,n,n,x,x
SMILES,CR mimetic SO,Platelet DG rel,SKKanGAS inh,PolyA inhibitor,Calb FLC,Superoxide pick,DHE counter
CC1CC(C)CN(S(=O)(=O)c2ccc(C(=O)Nc3nnc(C4CC4)o3)cc2)C1 (stereo unspecified),n,n,68,n,n,n,n
COCc1nnc(NC(=O)c2ccc(S(=O)(=O)N3CCCC3)cc2)o1,n,n,n,n,n,n,n
Cc1cc(Br)cc(Br)c1OCC(=O)NNC(=O)c1ccoc1C,n,n,n,n,n,x,x
COc1cnc(-c2ccccn2)nc1Oc1ccc(Cl)cc1,n,n,n,n,n,x,x
CCOc1ccccc1NC(=O)CSc1nc2nc(-c3cccs3)cc(C(F)(F)F)c2c(=O)[nH]1,n,n,n,n,n,x,x
O=c1c2ccccc2nc(-c2ccccc2)n1O,n,n,n,n,n,x,x
CC(C)(C)n1nc(-c2ccc(Cl)cc2)c2c(N)ncnc21,50,72,n,n,n,56,n
CC(=O)Nc1ccc(NC(=O)c2nc(S(=O)(=O)Cc3ccccc3)ncc2Cl)cc1,n,n,n,n,n,x,x
